# Experimental data published in ChEMBL document CHEMBL2218924, “A broad activity screen in support of a chemogenomic map for kinase signalling research and drug discovery” (Biochem J, 2013).
# Target: Vascular endothelial growth factor receptor 2 (Homo sapiens) (UniProt P35968)
# Conditions: at 10 µM
# Chain of Vascular endothelial growth factor receptor 2 (Homo sapiens) (P35968 whole entry): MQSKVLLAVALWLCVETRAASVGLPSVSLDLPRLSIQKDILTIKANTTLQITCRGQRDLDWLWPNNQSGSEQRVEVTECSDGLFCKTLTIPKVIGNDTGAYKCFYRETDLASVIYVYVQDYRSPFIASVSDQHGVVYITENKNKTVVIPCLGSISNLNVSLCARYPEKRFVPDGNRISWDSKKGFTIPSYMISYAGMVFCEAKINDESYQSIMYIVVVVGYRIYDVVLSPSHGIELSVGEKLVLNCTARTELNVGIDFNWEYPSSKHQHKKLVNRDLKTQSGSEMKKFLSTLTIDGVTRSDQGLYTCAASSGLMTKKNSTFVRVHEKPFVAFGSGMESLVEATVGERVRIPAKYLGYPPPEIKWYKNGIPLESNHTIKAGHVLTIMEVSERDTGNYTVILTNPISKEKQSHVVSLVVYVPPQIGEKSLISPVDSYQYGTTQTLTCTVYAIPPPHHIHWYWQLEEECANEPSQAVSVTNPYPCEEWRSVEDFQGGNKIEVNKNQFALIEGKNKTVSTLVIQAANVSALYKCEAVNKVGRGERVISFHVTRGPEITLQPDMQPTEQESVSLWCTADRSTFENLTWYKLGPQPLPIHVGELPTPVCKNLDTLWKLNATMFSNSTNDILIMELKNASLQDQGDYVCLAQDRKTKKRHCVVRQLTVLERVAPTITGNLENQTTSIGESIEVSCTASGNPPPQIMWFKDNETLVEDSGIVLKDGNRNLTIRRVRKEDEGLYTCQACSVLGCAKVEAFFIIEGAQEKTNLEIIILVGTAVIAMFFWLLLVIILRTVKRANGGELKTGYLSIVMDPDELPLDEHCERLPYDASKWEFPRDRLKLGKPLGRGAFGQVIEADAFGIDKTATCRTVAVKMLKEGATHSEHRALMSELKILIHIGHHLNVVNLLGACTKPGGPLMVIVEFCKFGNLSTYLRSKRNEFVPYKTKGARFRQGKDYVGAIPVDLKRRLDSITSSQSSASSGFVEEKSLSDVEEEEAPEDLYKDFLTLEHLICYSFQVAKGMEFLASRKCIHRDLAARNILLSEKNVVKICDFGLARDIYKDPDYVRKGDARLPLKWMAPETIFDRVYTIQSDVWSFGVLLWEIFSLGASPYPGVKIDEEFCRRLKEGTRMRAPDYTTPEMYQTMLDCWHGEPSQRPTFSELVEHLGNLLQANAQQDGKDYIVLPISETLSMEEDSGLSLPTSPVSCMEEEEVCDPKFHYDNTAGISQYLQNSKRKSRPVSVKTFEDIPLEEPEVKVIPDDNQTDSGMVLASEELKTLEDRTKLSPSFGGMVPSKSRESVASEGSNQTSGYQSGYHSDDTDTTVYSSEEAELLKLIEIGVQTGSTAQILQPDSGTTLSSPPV
row,SMILES,residual activity [%]
1,Oc1ccc(-c2nc(-c3ccc(F)cc3)c(-c3ccncc3)[nH]2)cc1,49
2,CC(=O)O/N=C1\C(=C2\C(=O)Nc3cc(Br)ccc32)Nc2ccccc21,5
3,O=C1NC(=O)c2c1c1c3ccccc3[nH]c1c1[nH]c3cc(Br)ccc3c21,58
4,CNc1cc2c(Nc3cccc(Br)c3)ncnc2cn1,40
5,CO[C@H]1C[C@@H]2CC[C@@H](C)[C@@](O)(O2)C(=O)C(=O)N2CCCC[C@H]2C(=O)O[C@H]([C@H](C)C[C@@H]2CC[C@@H](O)[C@H](OC)C2)CC(=O)[C@H](C)/C=C(\C)[C@@H](O)[C@@H](OC)C(=O)[C@H](C)C[C@H](C)/C=C/C=C/C=C/1C,96
6,Cn1cc(/C=C2\C(=O)Nc3ccc(S(N)(=O)=O)cc32)c2ccccc21,7
7,CO[C@H]1[C@@H](OC)C[C@H](C)[C@@H](OC)C2=CC(=O)C=C(NC(=O)/C(C)=C/C=C/[C@H](OC)[C@@H](OC(N)=O)/C(C)=C/[C@@H]1C)C2=O,87
8,N#Cc1cnc2cnc(NCc3cccnc3)cc2c1Nc1ccc(F)c(Cl)c1,76
9,O=[N+]([O-])c1ccc(-c2nc(-c3ccc(F)cc3)c(-c3ccncc3)[nH]2)cc1,93
10,Oc1ccc(Nc2nc(-c3ccc(Cl)cc3)cs2)cc1,92
11,C[C@@H](N)[C@H]1CC[C@H](C(=O)Nc2ccncc2)CC1,108
12,c1ccc2c(-c3ccncc3)c[nH]c2c1,78
13,Cc1cc(Nc2nc(-c3ccccc3)nc3ccccc23)n[nH]1,1
14,N#CCCc1ccc2c(c1)-c1[nH]c3ccc([N+](=O)[O-])cc3c1CC(=O)N2,13
15,COc1cc2ncnc(Nc3ccc(Oc4ccccc4)cc3)c2cc1OC,7
